These results are taken from PubChem BioAssay (NCI).

The panel holds about 83,000 compounds, 20% with a hit somewhere; the sample as a whole holds those more often.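 A percent growth of 40 corresponds to 60% growth inhibition; 0 means no net growth; -100 means all cells died. Active threshold: below 10.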 A number with no mark means an inactive call. Calls of active or inactive are those of the source.

One experiment relates to MOLT-4 leukemia. In words: NCI-60 one-dose screen, 48 h (100 = growth as untreated, 0 = no growth, -100 = all killed). As to conditions: 10 µM unless noted.
Take `CN(C)c1ccc2nc3ccc(=[N+](C)C)c([N+](=O)[O-])c-3sc2c1`: the growth was 15.5%.

`COc1cc(C(=O)/C=C/c2c(Cl)nc3sccn23)cc(OC)c1OC`: the growth is 74%.

Turning to `CNc1ccc(Nc2cccc(C)c2)c2c1C(=O)c1ccccc1C2=O`, the growth is 85.1%.

In the case of `Cc1cc(O)c(C2=NN(c3ccc(S(N)(=O)=O)cc3)C(c3ccccc3O)C2)cc1Cl` (centres undefined), the growth was -57.4% (active).

With `CCN1C(=O)N(CC)C2Nn3c(s/c(=C4\C(=O)N(CCC(C)C)c5ccccc54)c3=O)=NC21` (centres undefined), the growth was 85.5%.

On to `C=C(C)[C@@H]1CC[C@]2(N=C=O)CC[C@]3(C)[C@H](CC[C@@H]4[C@@]5(C)Cc6c([nH]c7ccccc67)C(C)(C)[C@@H]5CC[C@]43C)[C@@H]12`, for which the growth is 61.4%.

`O=C1CSC(c2c(Cl)cccc2Cl)N1c1nc(Cl)cc(=O)[nH]1` (centres undefined): the growth was 171%.

Turning to `COc1ccc(OC)c(/C=C/C(=O)N/N=C/c2ccccc2)c1`, the growth is 36.5%.

Regarding `Oc1ccc(-c2nc3ccc4[nH]ncc4c3c3c2CCCC3)c2cccnc12`, the growth is 5.17% (active).

Turning to `Cc1cc(O)c(C2=NN(c3ccc(S(N)(=O)=O)cc3)C(/C=C/c3ccccc3)C2)cc1Cl` (centres undefined), the growth was 73.3%.

For the compound `COc1ccc(C2=Nn3c(nnc3-c3cc(Cl)cc(Cl)c3Cl)SC2)cc1`, the growth was 8.31% (active).

As to `O=S(=O)(NCCCNc1cc(-c2c(-c3cccc(O)c3)nc3sccn23)ccn1)c1cccc2ccccc12`, the growth was 26.4%.

For `c1cc(-c2nnc(SSc3ncnc4nc[nH]c34)o2)ccn1`, the growth is 18%.

As for `CC[C@H](C)C(=O)O[C@H]1CCC=C2C=C[C@H](C)[C@H](CC[C@@H]3CC=CC(=O)O3)[C@H]21`, the growth is 45.6%.

On to `COc1cc(CCC[P+](c2ccccc2)(c2ccccc2)c2ccccc2)c(OC)c(OC)c1OC`, for which the growth is 57.6%.

Take `COc1ccc(C(=O)/C=C/c2sc(Cl)nc2Cl)cc1`: the growth is 11.6%.

Turning to `COc1ccc(C(=S)N2CCN(c3cccc(C)c3)CC2)cc1OC`, the growth was 54.8%.

For `Cc1cc2nc3ccc(N=Nc4ccc(N(C)C)cc4)cc3n(-c3ccccc3)c-2cc1=N`, the growth is 0.81% (active).

Turning to `CC(=O)CC(c1cccs1)c1c(-c2ccccc2)[nH]c2ccccc12` (centres undefined), the growth is 86.9%.

With `COc1ccc(-n2c(N)c(-c3nc4ccccc4[nH]3)cc(C#N)c2=O)cc1`, the growth was 99.3%.

Regarding `Cc1ncc(C(=O)Nc2ccc(CN3CCN(C)CC3)c(C(F)(F)F)c2)cc1C#Cc1ccc(N)nc1`, the growth was 25.9%.

On to `COC(=O)/C=C1\S/C(=N\Nc2ccc([N+](=O)[O-])cc2[N+](=O)[O-])N(C2CCCCC2)C1=O`, for which the growth is 42.7%.

On to `COc1c(B(O)O)cc(F)cc1-c1nc2ccc3[nH]ncc3c2c2c1CCCC2`, for which the growth is 9.89% (active).

In the case of `CCCCCCN1C(=O)/C(=c2\sc3n(c2=O)C2C(NN=3)N(CC)C(=O)N2CC)c2ccccc21` (centres undefined), the growth was 49.4%.

Take `S=c1nc(-c2ccccc2)oc(=NC2CCCCC2)n1C1CCCCC1`: the growth was 0.447% (active).

Consider `CNC(=O)c1[nH]cc(-c2ccccc2)c1-c1cc(OC)c2c(c1OC)OCO2`, for which the growth is 101%.

In the case of `CCCCCCN(CCCCCC)c1ccc(/C=C2/SC(=O)NC2=O)c(C)c1`, the growth is 75.1%.

Turning to `CC(=O)OC[C@H]1OC(Sc2sc(C(=O)c3ccc(Br)cc3)c(N)c2-c2nc3ccccc3s2)[C@H](OC(C)=O)[C@@H](OC(C)=O)[C@H]1OC(C)=O` (some centres undefined), the growth was 79.3%.

`N#Cc1ccc(NC(=O)c2sc3nc4c(cc3c2N)C(=O)CCC4)cc1`: the growth is 115%.

With `NS(=O)(=O)c1ccc(-n2nc(-c3ccc(Cl)cc3)c3ccccc3c2=O)cc1`, the growth was 59.5%.

Consider `COc1cccc(OC)c1C(=O)N[C@@H]1C(=O)N2[C@@H]1SC(C)(C)[C@@H]2C(=O)O`, for which the growth was 94.6%.

Consider `N/C(=N\c1nc2ccccc2s1)NC(=O)Nc1cccc2ccccc12`, for which the growth is 19.9%.

For the compound `COc1ccc(/C=C/c2c(C(=O)/C=C/c3ccc(C(F)(F)F)cc3)c(C)nc3ccccc23)cc1`, the growth was 6.21% (active).

On to `COc1c(B(O)O)cc(C)cc1-c1nc2ccc3[nH]ncc3c2c2c1CCCC2`, for which the growth is 19.7%.

In the case of `COc1cc(C(=O)c2cc(C)c3[nH]c4ccc(O)cc4c3c2C)cc(OC)c1OC`, the growth is 15.1%.

On to `COc1ccc(/C=C/c2c(C(=O)/C=C/c3ccc(Cl)cc3)c(C)nc3ccccc23)cc1`, for which the growth is 4.01% (active).

For the compound `O=c1ccc(N=Nc2ccc([N+](=O)[O-])cc2)ccc1O`, the growth was 18.6%.

The test system of a further experiment is RPMI-8226 leukemia. Described as above. As to conditions: 10 µM unless noted.
Regarding `CN(C)c1ccc2nc3ccc(=[N+](C)C)c([N+](=O)[O-])c-3sc2c1`, the growth is 21.5%.

For the compound `COc1cc(C(=O)/C=C/c2c(Cl)nc3sccn23)cc(OC)c1OC`, the growth is 40.8%.

In the case of `CNc1ccc(Nc2cccc(C)c2)c2c1C(=O)c1ccccc1C2=O`, the growth is 74.3%.

Take `Cc1cc(O)c(C2=NN(c3ccc(S(N)(=O)=O)cc3)C(c3ccccc3O)C2)cc1Cl` (centres undefined): the growth was 15.4%.

On to `CCN1C(=O)N(CC)C2Nn3c(s/c(=C4\C(=O)N(CCC(C)C)c5ccccc54)c3=O)=NC21` (centres undefined), for which the growth was 73.7%.

Take `C=C(C)[C@@H]1CC[C@]2(N=C=O)CC[C@]3(C)[C@H](CC[C@@H]4[C@@]5(C)Cc6c([nH]c7ccccc67)C(C)(C)[C@@H]5CC[C@]43C)[C@@H]12`: the growth was 18.8%.

Take `O=C1CSC(c2c(Cl)cccc2Cl)N1c1nc(Cl)cc(=O)[nH]1` (centres undefined): the growth was 58.7%.

`COc1ccc(OC)c(/C=C/C(=O)N/N=C/c2ccccc2)c1`: the growth was 54.4%.

For the compound `Oc1ccc(-c2nc3ccc4[nH]ncc4c3c3c2CCCC3)c2cccnc12`, the growth was -6.23% (active).

Turning to `Cc1cc(O)c(C2=NN(c3ccc(S(N)(=O)=O)cc3)C(/C=C/c3ccccc3)C2)cc1Cl` (centres undefined), the growth was 48.7%.

For the compound `COc1ccc(C2=Nn3c(nnc3-c3cc(Cl)cc(Cl)c3Cl)SC2)cc1`, the growth is 1.17% (active).

As for `O=S(=O)(NCCCNc1cc(-c2c(-c3cccc(O)c3)nc3sccn23)ccn1)c1cccc2ccccc12`, the growth was 8.85% (active).

In the case of `c1cc(-c2nnc(SSc3ncnc4nc[nH]c34)o2)ccn1`, the growth was 16.1%.

For the compound `CC[C@H](C)C(=O)O[C@H]1CCC=C2C=C[C@H](C)[C@H](CC[C@@H]3CC=CC(=O)O3)[C@H]21`, the growth was 0.207% (active).

Take `COc1cc(CCC[P+](c2ccccc2)(c2ccccc2)c2ccccc2)c(OC)c(OC)c1OC`: the growth was 68.4%.

As to `COc1ccc(C(=O)/C=C/c2sc(Cl)nc2Cl)cc1`, the growth was -25.4% (active).

In the case of `COc1ccc(C(=S)N2CCN(c3cccc(C)c3)CC2)cc1OC`, the growth was 80%.

Take `Cc1cc2nc3ccc(N=Nc4ccc(N(C)C)cc4)cc3n(-c3ccccc3)c-2cc1=N`: the growth was -63.5% (active).

Take `CC(=O)CC(c1cccs1)c1c(-c2ccccc2)[nH]c2ccccc12` (centres undefined): the growth was 78%.

As to `COc1ccc(-n2c(N)c(-c3nc4ccccc4[nH]3)cc(C#N)c2=O)cc1`, the growth was 92.3%.

On to `Cc1ncc(C(=O)Nc2ccc(CN3CCN(C)CC3)c(C(F)(F)F)c2)cc1C#Cc1ccc(N)nc1`, for which the growth was 1.1% (active).

With `COC(=O)/C=C1\S/C(=N\Nc2ccc([N+](=O)[O-])cc2[N+](=O)[O-])N(C2CCCCC2)C1=O`, the growth is -21.8% (active).

With `COc1c(B(O)O)cc(F)cc1-c1nc2ccc3[nH]ncc3c2c2c1CCCC2`, the growth is -9.77% (active).

In the case of `CCCCCCN1C(=O)/C(=c2\sc3n(c2=O)C2C(NN=3)N(CC)C(=O)N2CC)c2ccccc21` (centres undefined), the growth is 44.6%.

Turning to `S=c1nc(-c2ccccc2)oc(=NC2CCCCC2)n1C1CCCCC1`, the growth is -8.22% (active).

As for `CNC(=O)c1[nH]cc(-c2ccccc2)c1-c1cc(OC)c2c(c1OC)OCO2`, the growth was 105%.

With `CCCCCCN(CCCCCC)c1ccc(/C=C2/SC(=O)NC2=O)c(C)c1`, the growth is 65.5%.

Turning to `CC(=O)OC[C@H]1OC(Sc2sc(C(=O)c3ccc(Br)cc3)c(N)c2-c2nc3ccccc3s2)[C@H](OC(C)=O)[C@@H](OC(C)=O)[C@H]1OC(C)=O` (some centres undefined), the growth is 65.5%.

Consider `N#Cc1ccc(NC(=O)c2sc3nc4c(cc3c2N)C(=O)CCC4)cc1`, for which the growth is 95.7%.

For `NS(=O)(=O)c1ccc(-n2nc(-c3ccc(Cl)cc3)c3ccccc3c2=O)cc1`, the growth was 84.6%.

Take `COc1cccc(OC)c1C(=O)N[C@@H]1C(=O)N2[C@@H]1SC(C)(C)[C@@H]2C(=O)O`: the growth is 102%.

On to `N/C(=N\c1nc2ccccc2s1)NC(=O)Nc1cccc2ccccc12`, for which the growth was 13.8%.

For `COc1ccc(/C=C/c2c(C(=O)/C=C/c3ccc(C(F)(F)F)cc3)c(C)nc3ccccc23)cc1`, the growth is -25.7% (active).

Consider `COc1c(B(O)O)cc(C)cc1-c1nc2ccc3[nH]ncc3c2c2c1CCCC2`, for which the growth is 35.6%.

Consider `COc1cc(C(=O)c2cc(C)c3[nH]c4ccc(O)cc4c3c2C)cc(OC)c1OC`, for which the growth was 8.34% (active).

On to `COc1ccc(/C=C/c2c(C(=O)/C=C/c3ccc(Cl)cc3)c(C)nc3ccccc23)cc1`, for which the growth was -28.6% (active).

For `O=c1ccc(N=Nc2ccc([N+](=O)[O-])cc2)ccc1O`, the growth is 22.4%.
